High-throughput results from PubChem BioAssay.
In the library only some 2.9% were active in any assay of this set; here they are far more common.
PAFAH1B2 FP inh = PAFAH1B2 enzyme inhibitors, primary screen, biochemical, fluorescence polarization, human. Platelet-activating factor acetylhydrolase IB subunit alpha2 (Homo sapiens), P68402. hit rate 1.2% among 340,000. inhibition, % at 3.39 µM. recombinant PAFAH1B2, FP-rhodamine activity probe. AID 492953, 2010;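 active means inhibition above the mean of all tested compounds plus 3 SD, cut at about 24% in these data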
Target sequence (P68402 whole entry, looked up): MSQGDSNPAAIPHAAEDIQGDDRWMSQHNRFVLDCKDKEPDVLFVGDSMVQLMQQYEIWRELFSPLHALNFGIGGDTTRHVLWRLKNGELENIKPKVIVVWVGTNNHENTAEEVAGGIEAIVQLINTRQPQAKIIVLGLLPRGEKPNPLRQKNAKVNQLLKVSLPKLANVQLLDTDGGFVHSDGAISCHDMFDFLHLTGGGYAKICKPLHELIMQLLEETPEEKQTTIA
PAFAH1B3 FP inh = PAFAH1B3 enzyme inhibitors, primary screen, biochemical, fluorescence polarization, human; Platelet-activating factor acetylhydrolase IB subunit alpha1 (Homo sapiens), Q15102; recombinant PAFAH1B3, FP-rhodamine probe; inhibition, % at 3.39 µM; hit rate 0.28% among 340,000;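 active means inhibition above the screen-wide average of all tested compounds plus 3 SD, cut at about 25% in these data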
Target sequence (Q15102 whole entry, looked up): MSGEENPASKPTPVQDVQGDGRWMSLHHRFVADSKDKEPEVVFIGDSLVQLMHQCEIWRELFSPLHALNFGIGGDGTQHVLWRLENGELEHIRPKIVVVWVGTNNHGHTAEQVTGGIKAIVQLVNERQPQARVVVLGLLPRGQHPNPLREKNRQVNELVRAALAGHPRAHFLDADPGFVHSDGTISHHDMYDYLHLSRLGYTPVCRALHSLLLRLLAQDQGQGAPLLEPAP
PME-1 inh = PME-1 inhibitors via competitive probe labeling, primary screen, biochemical, fluorescence polarization, FP-Rh probe, HTS; inhibition, % at 5.9 µM; recombinant PME-1; hit rate 0.53% among 320,000; Protein phosphatase methylesterase 1 (Homo sapiens), Q9Y570;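 active means inhibition above the campaign mean of all compounds plus 3 SD, cut at about 26% in these data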;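 further: competitive labeling of PME-1 active site by serine hydrolase directed probe; inhibitors block probe labeling so polarization falls and inhibition rises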
PAFAH2 FP inh = PAFAH2 enzyme inhibitors, primary screen, biochemical, fluorescence polarization, human; Platelet-activating factor acetylhydrolase 2, cytoplasmic (Homo sapiens), Q99487; recombinant PAFAH2, FP-rhodamine activity probe; inhibition, % at 3.39 µM; hit rate 0.99% among 340,000;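 active means inhibition above the mean over all tested compounds plus 3 SD, cut at about 30% in these data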;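 further: inhibitors block probe labeling of enzyme so polarization drops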
Fam108B counter = mouse Fam108B serine hydrolase inhibitors, primary screen, counter-screen for RBBP9 inhibitor project, biochemical, fluorescence polarization. hit rate 0.33% among 300,000. AID 1947, 2009. recombinant Fam108B, FP-Rh probe fluorescence polarization. inhibition, % at 9.51 µM;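 active means inhibition above the screen mean inhibition plus 3 SD, computed separately per campaign, cut at about 18% in these data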;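 further: inhibitors lower polarization as less probe binds the enzyme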
pPAFAH inh = pPAFAH enzyme inhibitors, primary screen, biochemical, fluorescence polarization, human; inhibition, % at 3.39 µM; hit rate 1.5% among 330,000; AID 463082, 2010; Platelet-activating factor acetylhydrolase (Homo sapiens), Q13093; recombinant pPAFAH, FP-rhodamine probe fluorescence polarization;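 active means inhibition above the mean inhibition across the screen plus 3 SD, cut at about 25% in these data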;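 further: inhibitors block binding of the rhodamine activity-based probe so polarization drops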
Hits are given with their value; – = inactive; · = no result shown.

SMILES | PAFAH1B2 FP inh | PAFAH1B3 FP inh | PME-1 inh | PAFAH2 FP inh | Fam108B counter | pPAFAH inh
O=C(Nc1nc2ccccc2[nH]1)C12CC3CC(CC(C3)C1)C2 | 29 | – | – | – | – | –
O=C(COC(=O)c1c[nH]c2ccccc12)Nc1cccc(F)c1 | – | – | – | 81 | · | 25
O=C1CC[C@@H](OCc2ccccc2)CCN1CC[C@H](Sc1ccccc1)c1ccccc1 | – | – | – | 33 | – | 32
Cc1nc(SCC(=O)NC2CCCCC2C)nc(C)c1C (stereo not drawn) | – | – | · | – | · | –
O=C(Cc1ccc2c(c1)OCCO2)c1c(O)cc(O)cc1O | – | – | – | – | – | –
CCC(C)Nc1nc(N)c([N+](=O)[O-])c(Nc2cc(OC)ccc2OC)n1 (stereo not drawn) | – | – | 28 | – | – | 29
O=C(Cc1ccc(Br)cc1)NCCc1ccc(Cl)cc1Cl | 27 | – | – | – | – | –
O=C(Nc1ccccc1)c1ccc(S(=O)(=O)N(CCO)CCO)cc1 | – | – | – | – | – | –
Cc1ccc(S(=O)(=O)N(CC(=O)Nc2cccnc2)c2ccccc2C)cc1 | – | – | – | – | – | –
CNC(=O)c1cc(C(=O)c2ccc(Cl)cc2)c(Br)[nH]1 | 37 | – | – | – | – | –
COC(=O)c1cc(OC)c(OC)cc1NC(=S)Nc1cccc(Cl)c1 | – | – | – | – | – | –
O=C(CSc1ccc(Cl)cc1)NNC(=O)c1cccnc1 | 28.0 | – | – | – | – | –
Cc1cc(/C=C2\SC(=S)N(Cc3ccco3)C2=O)c(C)n1-c1cccnc1 | – | – | · | – | · | ·
CN(C)/C=C/C(=O)/C=C/c1cn(-c2ncc(C(F)(F)F)cc2Cl)c2ccccc12 | – | – | – | – | – | 26
O=C(CN(c1cccc(Br)c1)S(=O)(=O)c1ccccc1)N/N=C/c1cc([N+](=O)[O-])ccc1O | · | · | – | · | – | 25
O=c1oc2ccccc2cc1-c1nc2c(s1)CCc1ccccc1-2 | – | – | – | – | – | –
CC1CCN(CC(C)OC(=O)c2ccco2)CC1 (stereo not drawn) | – | – | – | – | – | –
O=C(NC1CCCC1)C1=COCCO1 | – | – | – | – | – | –
O=C(c1sccc1-c1ccccc1)N1CCN(S(=O)(=O)c2ccccc2)CC1 | – | – | – | – | – | –
COc1ccc(/C(O)=C2\C(=O)C(=O)N(c3cc(C)on3)C2c2ccccc2OC)cc1C (stereo not drawn) | – | – | – | – | – | –
COc1ccc(-n2nnnc2SCC(=O)c2cccc(OC)c2)cc1 | – | – | – | – | – | –
O=C(CCCO)NC1Cc2ccccc2C1 | – | – | – | – | – | –
O=C(COC(=O)c1ccc([N+](=O)[O-])o1)NCc1ccc(F)cc1 | – | – | · | – | · | –
Cc1[nH]n(-c2ncc(-c3ccccc3)s2)c(=O)c1C(c1ccc(Br)cc1)C(C#N)C#N (stereo not drawn) | – | – | – | – | – | 27
COC(=O)Cc1[nH]nc2c1C1(CCSCC1)C(C#N)=C(N)O2 | – | – | – | – | – | –
Cc1ccc(S(=O)(=O)Nc2cc(C)c(O)c(S(=O)(=O)c3ccc(C)cc3)c2)cc1 | 34 | – | – | – | – | –
COc1ccccc1NC(=S)NCCc1ccc(Cl)cc1 | 34 | – | – | – | – | –
COc1cccc(C2N(Cc3ccccc3)C(=O)C2(F)F)c1OC (stereo not drawn) | – | – | – | – | – | –
CC(=O)c1ccc2noc(-c3cccc(C)c3)c2c1 | – | – | – | – | – | –
O=C(CCc1ccc(O)cc1)c1c(O)cc(O)cc1O | 31 | – | – | – | – | –
